This is an account of results in PubChem BioAssay AID1671192 (National Center for Advancing Translational Sciences (NCATS), 2021).

Records with an inconclusive call do not appear. Values without a mark were called inactive. Calls come from the whole dose curve; as a rule, active = well fitted curve in the direction sought with a large enough effect; inconclusive = small, poorly fitted or top-dose-only effect, or another doubt; inactive = no such curve, though single readings can be large or run the other way.

Sequence of Polyunsaturated fatty acid lipoxygenase ALOX15 (Homo sapiens) (P16050 whole entry, looked up): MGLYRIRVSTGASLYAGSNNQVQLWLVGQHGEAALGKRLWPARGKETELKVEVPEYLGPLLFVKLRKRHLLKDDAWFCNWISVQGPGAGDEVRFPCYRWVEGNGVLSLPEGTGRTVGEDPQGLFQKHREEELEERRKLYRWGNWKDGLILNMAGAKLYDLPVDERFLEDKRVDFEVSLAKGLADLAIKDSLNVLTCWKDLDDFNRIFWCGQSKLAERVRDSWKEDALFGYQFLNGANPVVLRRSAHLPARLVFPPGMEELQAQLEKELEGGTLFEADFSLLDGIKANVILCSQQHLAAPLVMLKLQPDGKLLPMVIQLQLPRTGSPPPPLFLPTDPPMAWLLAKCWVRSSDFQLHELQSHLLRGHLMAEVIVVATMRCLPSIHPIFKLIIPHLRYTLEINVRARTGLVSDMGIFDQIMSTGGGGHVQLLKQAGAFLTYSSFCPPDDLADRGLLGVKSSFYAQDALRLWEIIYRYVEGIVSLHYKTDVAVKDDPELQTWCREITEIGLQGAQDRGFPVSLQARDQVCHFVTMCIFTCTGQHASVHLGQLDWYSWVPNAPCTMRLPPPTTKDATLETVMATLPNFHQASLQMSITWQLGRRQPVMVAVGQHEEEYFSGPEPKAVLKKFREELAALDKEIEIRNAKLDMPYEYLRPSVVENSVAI

For the assay, the target named is Polyunsaturated fatty acid lipoxygenase ALOX15 (Homo sapiens) (UniProt P16050). In words: Counterscreen qHTS for inhibitors of human arachidonate 12S-lipoxygenase (ALOX12): ALOX15 Assay. Note: 0% is about no effect. The note with it: purified ALOX15 enzyme activity; series mostly up to 110 µM; activity change, negative = inhibition: at the top concentration. From the text:
Assay Provider: Theodore R. Holman Ph.D.
University of California, Santa Cruz, California
Human lipoxygenase 12hLO is a member of the closely related lipoxygenase family of enzymes which catalyze the site-specific oxidation of arachidonic acid to various hormone precursor molecules and as such is a candidate for drug development in a variety of disease areas, such as cancer and inflammation. Inhibition of 12hLO activity was screened by utilizing arachidonic acid as a substrate. The extent of hydroperoxide product formation was measured by a secondary chromogenic reaction in which xylenol orange (XO, Sigma-Aldrich, cat. number 39,818-7) reacts with the ferric ions produced from the reaction between the hydroperoxide and ferrous ions. The Fe (III)-XO complex is characterized with red-shifted absorbance at 560 nm. A purified preparation of human 12hLO was supplied by Dr. Holman laboratory, University of California, Santa Cruz.
An assay against arachidonate 15-lipoxygenase (ALOX15) was developed to assess selective inhibition against ALOX12. Desired compounds would show potent inhibition against ALOX12 and minimal to no inhibition against ALOX15.
SEQUENCE No. (e.g., 1, 2, 3, etc.); PARAMETER (e.g., Cells, Incubation, Reagent, etc.); VALUE; DESCRIPTION
1; Enzyme; 3 uL; 40 nM ALOX15 (15hLO-1) enzyme solution dispensed in 1536-well Greiner black, clear bottom plates.
2; Compound; 23 nL; compounds and controls were added.
3; Incubate; 15 min; room temperature.
4; Substrate; 1 uL; 50 uM arachidonic acid (final concentration).
5; Incubate; 30 min; room temperature.
6; Reagent; 4 uL; Fe-XO solution was added to each well.
8; Incubation; 30 min; room temperature
9; Detector; absorbance; Read 1 at 405 nm absorbance using ViewLux (PerkinElmer) CCD imager.
10; Detector; absorbance; Read 2 at 573 nm absorbance using ViewLux (PerkinElmer) CCD imager.
NOTES (numbers refer to sequence above)
1; 40 nM ALOX15 (final concentration) in buffer solution (25 mM Hepes, 0.01% Triton X-100, pH 7.5) was dispensed in columns 1, 2, 5 - 48. Column 1 is neutral (100% activity). Buffer only was dispensed in columns 3 and 4 as no enzyme negative controls. The plates were covered with metal lids with gas-exchange holes.
2; Compounds were pin transferred via a Kalypsys Pin Tool (Wako USA) in column 5 - 48. Control compound was transferred in column 2, titration of nordihydroguaiaretic acid (NDGA, Sigma-Aldrich, N5023) with top concentration of 10 mM in DMSO then 1:2 dilution in duplicate. Dilution factor of 23 nL into 4 uL final assay volume.
3; Covered assay plates were incubated for 15 min at room temperature.
4; Substrate was added to start the reaction; 50 uM arachidonic acid (Sigma-Aldrich, St. Louis, MO) was dispensed throughout the plate.
6; Chromogenic detection reagent solution (divalent iron/xylenol orange, Fe-XO) was added to each well: 200 uM xylenol orange, 300 uM ferrous ammonium sulfate prepared freshly in 50 mM sulfuric acid.
9, 10; Two absorbance readouts were obtained at 405 nm and at 573 nm using a ViewLux high-throughput CCD plate imager (PerkinElmer). The 573 to 405 (Read 2 / Read 1) absorbance ratio was used to compute reaction progress.
On the technique in general: The purpose of a counterscreen is to sort out artefacts and off-target activity.
Regarding `O=C1NCc2ccccc2CC12CCN(Cc1cccc(OC(F)(F)F)c1)C2` (stereo not given), the “activity change, negative = inhibition” value is 3%.
The result for `CSc1ccc(-c2ccccc2C=O)cc1` reads -21.2% [at 233 µM]; that for `CCCN1CCC2(CC1)Cc1ccccc1CN(C(=O)C(C)C)C2`, -2.08% [at 146 µM]; that for `COc1ccc(N2CC3CCC(C2)N3CC(C)C)cc1`, 3.97% [at 146 µM].
For `CCCN1CCCC2(Cc3ccccc3CN(C(=O)Cc3ccccc3)C2)C1` (stereo not given) the value was -27.1%; for `O=C1NCc2ccccc2CC12CCN(Cc1c(F)cccc1F)C2` (stereo not given), -9.7%.
For `CCCN1CCC2(Cc3ccccc3CN(C(=O)CCCC(=O)O)C2)C1` (stereo not given) the value was -22.9%; for `O=C(c1ccccn1)N1CCc2nc(C3CC3)nc(-c3ccc(Cl)cc3)c2C1`, -1.45%; for `CCC(=O)N1Cc2ccccc2CC2(CCCN(CC3CCNC3)C2)C1` (stereo not given), -19.7% [at 146 µM].
Turning to `Nc1ccccc1CN1CCCC2(Cc3ccccc3CNC2=O)C1` (stereo not given), the “activity change, negative = inhibition” value was -0.583% [at 146 µM].
The result for `CC(C)c1nc2c(c(-c3ccc(Cl)cc3)n1)CCN(Cc1cccc3ccccc13)CC2` reads -12.9%; that for `COc1cccc([S+](=O)([O-])N2CCCC3(CC(c4cccnc4)=NO3)C2)c1` (stereo not given), -25.2%; that for `O=[S+]([O-])(c1ccc(Br)cc1)c1nnn2c1nc(NCc1ccc(F)cc1)c1ccccc12`, -20.2%.
The result for `O=C1NCc2ccccc2CC12CCN(Cc1cc(O)cc(O)c1)C2` (stereo not given) reads 7.36% [at 146 µM]; that for `O=C(c1ccccn1)N1CCn2c(nn(-c3ccc(Cl)cc3)c2=O)C1`, -10.8%; that for `O=C(c1ccc(Cl)cc1)N1CC2(CCCN(Cc3ccc(Cl)cc3)C2)Cc2ccccc21` (stereo not given), -22.5%.
The result for `COc1cccc([S+](=O)([O-])N2CC(Oc3ccc(F)c(F)c3)C2)c1` reads 8.83%.
Turning to `Cc1cc(C)cc(-c2ccc(CN3CCCC(c4nc5ccc(F)cc5c(=O)[nH]4)C3)cc2)c1` (stereo not given), the “activity change, negative = inhibition” value is -3.46%.
For `CC(=O)Nc1ccc(CN2CCCC23Cc2ccccc2CN(C(=O)CCC(=O)O)C3)cc1` (stereo not given) the value was -10.9%; for `CNC(=O)c1cn2c(n1)CN(C(=O)OC)CC2`, -1.52% [at 233 µM].
For `CC1CCCN(c2ncnc3c2CN(C2CCNCC2)C(=O)CN3C)C1` (stereo not given) the value was -19.1%; for `O=c1n(-c2cccc(Cl)c2)nc2n1CCN([S+](=O)([O-])c1cccs1)C2`, -4.57%.
The result for `CN(C)CCC(=O)N1Cc2ccccc2CC2(CCCN(C)C2)C1` (stereo not given) reads -0.887% [at 146 µM]; that for `O=C(C1CCCC1)N1CC2(CCN(Cc3ccc(Cl)cc3)C2)Cc2ccccc21` (stereo not given), -17.1%; that for `O=Cc1cccc(N2CCN(C(=O)c3ccncc3)CC2=O)c1`, -22.8% [at 146 µM].
`Cn1cccc1CN1CCCCC12Cc1ccccc1CNC2=O` (stereo not given): the “activity change, negative = inhibition” value is 242% [at 146 µM].
Turning to `COc1ccccc1C(=O)N1CCn2c(nnc2C2CCNCC2)C1`, the “activity change, negative = inhibition” value is -4.23% [at 146 µM].
The result for `Cc1cc(C)c(S(=O)(=O)c2nnn3c2nc(NCCCOC(C)C)c2ccccc23)c(C)c1` reads -24%; that for `Cn1nc(C2CCCNC2)c2c(C(=O)NCC(F)(F)F)cc(C3CC3)nc21` (stereo not given), -15.3%.
For `COc1ccc(OC2CN(Cc3cccc4ccccc34)C2)cc1` the value was -16% [at 146 µM]; for `CNC1CCCc2ccccc21` (stereo not given), -22.1% [at 233 µM].
The result for `COc1ccccc1C(=O)N1CCc2nc(C3CC3)nc(-c3ccc(Cl)cc3)c2C1` reads -18.6%; that for `O=C(O)c1ccc(-c2cnccn2)cc1`, -14.5% [at 233 µM]; that for `COc1ccc(CNc2ncnc3c2CN(C2CCCNC2)C(=O)CN3C)cc1` (stereo not given), -4.51%.
For the molecule `COc1ccccc1C(=O)N1CCC(N2Cc3ccccc3C2=O)CC1`, the “activity change, negative = inhibition” value is -0.704% [at 146 µM].
With `Cc1ccc(CN2CCC3(CC2)Cc2ccccc2CNC3=O)cc1C`, the “activity change, negative = inhibition” value is -22.2%.
With `O=C1Nc2ccccc2CC12CN(Cc1c[nH]c3ccccc13)C2`, the “activity change, negative = inhibition” value is -21.2% [at 146 µM].
For `COc1cccc(CNc2ncnc3c2CN(C2CCCNCC2)C(=O)CN3C)c1` (stereo not given) the value was -3.38%.
For `COc1cccc(-c2ccc(CN3C4CCC3CN(C(=O)Nc3ccccc3F)C4)cc2)c1` the value was -19%.
As for `CN1CC(=O)N(C2CCC2)Cc2c(NC3CCNCC3)ncnc21`, the “activity change, negative = inhibition” value was -16.5% [at 146 µM].
